Measured values as given in PubChem BioAssay (NCATS).
Values joined by “and” are separate entries in the source; they are usually repeats but may differ in a detail not shown here. Equal values may be shown once. A number with no mark means an inactive call. Records with an inconclusive call do not appear. A call without a number means that no potency is given here. Active and inactive are the calls of the source. Unless noted, the call rests on the fitted dose curve; in most records, active means well fitted curve in the direction sought with a large enough effect; inconclusive means small, poorly fitted or top-dose-only effect, or another doubt; inactive means no such curve, though single readings can be large; an effect the other way counts as inactive or inconclusive.

How the values were obtained:
[1] = molecular target: Mitogen-activated protein kinase 10 (Mus musculus) (UniProt Q61831); test: JNK3 AlphaScreen Assay (AID 530; active means well fitted curve in either direction with a large enough effect, not every such curve was filed as active;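 further: kinase came from lysate of stimulated human HepG2 cells; signal reports phosphorylation of biotinylated GST-cJun 1-79 at Ser73 with 10 µM ATP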)
Method in brief: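 Biotinylated GST-cJun(1-79) served as substrate for JNK3 in HepG2 lysates stimulated with IL-1beta and TNF-alpha. ATP was 10 uM final, pH 7.6. Ser73 phosphorylation was quantified by AlphaScreen (680 nm excitation).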

[2] = Cell Viability - NIH 3T3 (AID 541); settings: NIH 3T3 cell viability, qHTS; activity change, negative = cytotoxicity: at 92.2 µM (top of the series);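 further: cells exposed to compound for 40 hours; nearly all actives have a fitted effect of over 25% in size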; further: potency means the concentration at half of the fitted maximal effect
Method in brief: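 qHTS format; 40 hr compound exposure, 37 °C; CellTiter-Glo luminescence (cellular ATP) read-out after 20 min at RT. Decrease in ATP = cytotoxicity; AC50 from standard Hill fit.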

[3] = Cellular Toxicity (caspase-3) Hek293 (AID 664); settings: HEK293 caspase-3 activation, DMSO = 0%, 100 µM tamoxifen = 100%; at 92.2 µM (top of the series);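 further: cells exposed to compound for 16 h at 37 °C before readout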
Method in brief: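 Luminescent Caspase-Glo 3/7 readout (aminoluciferin release) in HEK293 cells after 16 h compound treatment, 37 °C. Normalization: DMSO = basal, 100 uM tamoxifen = 100% stimulation. Concentration-response fitted with standard Hill equation for AC50.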

[4] = molecular target: Cytochrome P450 3A4 (Homo sapiens) (UniProt P08684); test: qHTS Assay for Inhibitors and Substrates of Cytochrome P450 3A4 (AID 884); further: nearly all actives have a fitted effect of over 50% in size
Cytochrome P450 3A4 (Homo sapiens), sequence (P08684 whole entry, looked up): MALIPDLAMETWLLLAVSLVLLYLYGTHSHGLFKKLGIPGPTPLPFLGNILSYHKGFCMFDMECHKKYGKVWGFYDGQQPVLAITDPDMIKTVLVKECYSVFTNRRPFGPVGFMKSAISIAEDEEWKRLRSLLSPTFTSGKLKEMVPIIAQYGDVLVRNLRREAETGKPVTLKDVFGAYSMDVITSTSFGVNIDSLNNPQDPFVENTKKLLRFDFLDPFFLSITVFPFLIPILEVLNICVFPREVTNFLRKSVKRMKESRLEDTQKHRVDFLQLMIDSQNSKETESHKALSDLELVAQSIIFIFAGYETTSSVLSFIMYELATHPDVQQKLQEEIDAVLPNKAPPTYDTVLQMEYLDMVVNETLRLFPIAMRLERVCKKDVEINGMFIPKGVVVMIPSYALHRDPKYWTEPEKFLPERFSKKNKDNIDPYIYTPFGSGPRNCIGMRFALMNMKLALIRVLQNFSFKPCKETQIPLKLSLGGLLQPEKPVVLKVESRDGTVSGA
Method in brief: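 Luminescent readout of luciferin produced by CYP3A4 (20 nM) dealkylation of Luciferin-PPXE, 25 uM (its KM). NADPH-driven reaction ran 60 min at RT after 10 min compound preincubation; data scaled to 57 uM ketoconazole as 100% inhibition.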

[5] = MultiTox-Fluor Cytotoxicity Assay - LYMP1-002 - Live Cells (AID 955)
Method in brief: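 LYMP1-002 lymphoblastoid cells; 2500 cells/well; 16 hr compound exposure, 37 C; MultiTox-Fluor reagent 60 min RT; live-cell fluorescence Ex/Em=405/510; qHTS concentration-response, Hill-equation AC50; tetraoctylammonium bromide positive control.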

[6] = MultiTox-Fluor Cytotoxicity Assay - LYMP1-002 - Dead Cells (AID 960); further: nearly all actives have a fitted effect of over 60% in size; further: potency means the concentration at half of the fitted maximal effect
Method in brief: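 Readout: fluorescence at 485/520 from cell-impermeant bis-AAF-R110 cleaved by proteases leaking from damaged cells. LYMP1-002 lymphoblastoid line, 16 hr compound treatment at 37 C, concentration-response in qHTS format; Hill-equation AC50 values.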

[7] = Cell Viability - LYMP2-003 (AID 965);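 further: cells exposed to compounds for 24 h before reading; nearly all actives have a fitted effect of over 50% in size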; further: potency means the concentration at half of the fitted maximal effect
Method in brief: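 Human lymphoblastoid LYMP2-003 cells, 2500/well, exposed to compounds for 24 h at 37 C in complete medium. Viability read as intracellular ATP by CellTiter-Glo luminescence; AC50 from Hill-equation fits of qHTS concentration-response data.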

[8] = Cell Viability - LYMP2-017 (AID 972); further: nearly all actives have a fitted effect of over 55% in size; further: potency means the concentration at half of the fitted maximal effect
Method in brief: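 Luminescent ATP read-out (CellTiter-Glo, 30 min RT) reports viable cell number. Cells: human lymphoblastoid line, 2500 per well, 5 hr preincubation, 24 hr compound exposure at 37 C. AC50 is derived from qHTS concentration-response data using the standard Hill model.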

[9] = Cell Viability - LYMP2-021 (AID 974);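 further: compound exposure lasts 24 hours at 37 °C; nearly all actives have a fitted effect of over 55% in size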; further: potency means the concentration at half of the fitted maximal effect
Method in brief: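 ATP luminescence (CellTiter-Glo, 30 min RT) after 24 h compound exposure at 37 C; 2500 human lymphoblastoid cells/well, 5 h settle beforehand. Cytotoxicity = concentration-dependent ATP drop, AC50 by Hill fit.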

[10] = Cell Viability - LYMP2-016 (AID 984); further: nearly all actives have a fitted effect of over 55% in size; further: potency means the concentration at half of the fitted maximal effect
Method in brief: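 Human lymphoblastoid LYMP2-016 cells, 2500 per well, treated with compounds for 24 h at 37 C. Viability read as intracellular ATP by CellTiter-Glo luminescence after 30 min at room temperature; AC50 from Hill fits of concentration-response.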

[11] = Cell Viability - LYMP1-002 - Assay at 24 hr (AID 993)
Method in brief: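 CellTiter-Glo luminescence (intracellular ATP) after 24 h compound exposure, 37 C, in LYMP1-002 human lymphoblastoid cells; decreased ATP taken as cytotoxicity. AC50 from standard Hill fit of concentration-response curves.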

[12] = molecular target: Vitamin D3 receptor (Homo sapiens) (UniProt P11473); test: qHTS assay for small molecule agonists of vitamin D receptor signaling (AID 588543; calls by dose curve)
Vitamin D3 receptor (Homo sapiens), sequence (P11473 whole entry, looked up): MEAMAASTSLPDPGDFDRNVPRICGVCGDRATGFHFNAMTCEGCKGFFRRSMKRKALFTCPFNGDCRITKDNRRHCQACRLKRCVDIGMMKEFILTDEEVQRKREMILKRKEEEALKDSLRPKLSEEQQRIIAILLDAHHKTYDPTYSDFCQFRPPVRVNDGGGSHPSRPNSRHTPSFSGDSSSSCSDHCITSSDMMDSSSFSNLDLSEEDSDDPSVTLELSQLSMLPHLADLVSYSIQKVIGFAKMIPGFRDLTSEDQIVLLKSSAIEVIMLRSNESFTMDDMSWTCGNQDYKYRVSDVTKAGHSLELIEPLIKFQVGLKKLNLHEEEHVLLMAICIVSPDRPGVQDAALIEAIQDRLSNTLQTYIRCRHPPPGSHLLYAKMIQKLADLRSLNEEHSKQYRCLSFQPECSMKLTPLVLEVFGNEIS
Method in brief: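 VDR-UAS-bla HEK293T cells, 2000/well, 2% charcoal-stripped FBS; compound titration 16 h at 37 C; CCF4 beta-lactamase ratio read. Normalized to 50 nM 1-alpha,25-dihydroxyvitamin D3 (100%) and DMSO; Hill fit gives EC50, efficacy.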

[13] = qHTS assay for small molecule disruptors of the mitochondrial membrane potential - 5 hr assay (AID 651755; calls by dose curve; further: nearly all actives have a fitted effect of over 40% in size)
Method in brief: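 Seed HepG2 overnight, add compound, incubate 5 hr at 37C and 5% CO2, stain 30 min with Mito-MPS, then measure monomer (490/535 nm) and aggregate (540/590 nm) fluorescence.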

[14] = molecular target: Tumor necrosis factor (Homo sapiens) (UniProt P01375); test: qHTS assay to identify small molecules that stimulate Tumor Necrosis Factor-alpha (TNF-alpha) secretion (AID 651757; active means well fitted curve in the direction sought with a large enough effect in the signal ratio; the % refers to the signal ratio)
Tumor necrosis factor (Homo sapiens), sequence (P01375 whole entry, looked up): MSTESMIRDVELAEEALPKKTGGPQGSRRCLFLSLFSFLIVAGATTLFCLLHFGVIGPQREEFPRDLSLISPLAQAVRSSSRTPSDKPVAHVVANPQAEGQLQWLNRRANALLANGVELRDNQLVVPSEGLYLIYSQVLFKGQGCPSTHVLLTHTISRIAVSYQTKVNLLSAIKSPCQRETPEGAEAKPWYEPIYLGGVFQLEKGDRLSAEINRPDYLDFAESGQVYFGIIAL
Method in brief: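 THP-1 cells, 3000/well; compound 17 hrs, 37 C; add cryptate/XL665 anti-TNF-alpha antibody pair; 3 hr RT; TR-FRET (HTRF) read of secreted TNF-alpha. Quantitative HTS format.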

[15] = molecular target: Nuclear receptor subfamily 1 group I member 2 (Rattus norvegicus) (UniProt Q9R1A7); test: qHTS assay for small molecule activators of the rat pregnane X receptor (rPXR) signaling pathway (AID 651751; call rule not given here); settings: rPXR reporter cells, luciferase (One-Glo), 24 h
Nuclear receptor subfamily 1 group I member 2 (Rattus norvegicus), sequence (Q9R1A7 whole entry, looked up): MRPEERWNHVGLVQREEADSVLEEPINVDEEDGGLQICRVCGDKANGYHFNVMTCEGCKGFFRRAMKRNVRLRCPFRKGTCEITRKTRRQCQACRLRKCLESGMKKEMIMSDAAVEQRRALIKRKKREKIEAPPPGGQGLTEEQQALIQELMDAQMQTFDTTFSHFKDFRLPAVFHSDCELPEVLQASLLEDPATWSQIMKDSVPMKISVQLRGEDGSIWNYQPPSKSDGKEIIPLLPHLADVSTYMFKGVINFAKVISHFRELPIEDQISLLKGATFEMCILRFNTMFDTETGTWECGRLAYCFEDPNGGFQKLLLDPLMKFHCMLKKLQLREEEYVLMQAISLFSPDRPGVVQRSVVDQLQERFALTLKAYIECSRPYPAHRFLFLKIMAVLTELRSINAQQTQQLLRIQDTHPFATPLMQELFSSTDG

[16] = Cell Viability - Mesenchymal (AID 546);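 further: cells exposed to compound for 40 hours before reading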
Method in brief: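 In this qHTS cytotoxicity format, glomerulus-derived human mesenchymal kidney cells received compound for 40 hr, then luciferase-based ATP quantitation. Concentration-response data were fitted with the Hill equation.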

[17] = qHTS assay for small molecule activators of the human pregnane X receptor (PXR) signaling pathway (AID 720659; call rule not given here)
[18] = molecular target: Nuclear receptor ROR-gamma (Homo sapiens) (UniProt P51449); test: qHTS assay for small molecule antagonists of the retinoid-related orphan receptor gamma (ROR-gamma) signaling pathway (AID 651802);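 further: CHO cells with doxycycline-induced ROR-gamma expression; luciferase reporter luminescence driven by ROR response element; nearly all actives have a fitted effect of over 60% in size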
Nuclear receptor ROR-gamma (Homo sapiens), sequence (P51449 whole entry, looked up): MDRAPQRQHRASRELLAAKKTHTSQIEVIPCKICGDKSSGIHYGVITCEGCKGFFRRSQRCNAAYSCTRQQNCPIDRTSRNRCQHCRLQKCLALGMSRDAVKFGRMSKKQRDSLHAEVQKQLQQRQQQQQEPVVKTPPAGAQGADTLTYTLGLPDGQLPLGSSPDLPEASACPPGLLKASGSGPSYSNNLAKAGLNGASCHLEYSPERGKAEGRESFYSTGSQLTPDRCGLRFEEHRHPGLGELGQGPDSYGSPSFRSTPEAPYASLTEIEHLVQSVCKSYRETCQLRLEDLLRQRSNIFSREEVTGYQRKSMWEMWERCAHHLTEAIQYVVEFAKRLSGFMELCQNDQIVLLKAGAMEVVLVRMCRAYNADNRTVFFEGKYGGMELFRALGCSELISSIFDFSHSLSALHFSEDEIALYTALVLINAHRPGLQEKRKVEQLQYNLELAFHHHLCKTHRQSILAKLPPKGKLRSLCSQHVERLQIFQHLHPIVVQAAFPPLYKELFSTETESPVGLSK
Method in brief: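 Luciferase read-out: ONE-Glo luminescence after 30 min at room temperature, following 16hr doxycycline induction at 37C, 5% CO2 of CHO cells with TET-inducible ROR and RORE-LUC reporter; decreased luminescence = reduced reporter activity.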

[19] = qHTS assay for small molecule agonists of the antioxidant response element (ARE) signaling pathway measured by Nrf2-dependant transcriptional activity - cell viability counter screen (AID 720653; active means well fitted curve in the direction sought with a large enough effect in the repeat runs; an effect the other way counts as inactive or inconclusive); settings: ARE-bla HepG2 viability, CellTiter-Glo ATP luminescence, 16 h; hits give low values
Method in brief: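 ARE-bla HepG2 cells (2,000/well) rested 5 hrs at 37C/5% CO2, then exposed to compounds in DMSO for 16 hrs. Viability was read in the same wells as intracellular ATP by luminescence, 30 min at room temperature after reagent addition.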

[20] = Cellular Toxicity (caspase-3) MRC-5 (AID 659)
Method in brief: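 Apoptosis readout in MRC-5 cells: luciferase light generated after caspase 3/7 cleaves a peptide-aminoluciferin substrate, measured post 16 hr compound incubation at 37 °C.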

Structure (SMILES)	Potency [1]	Potency [2]	caspase-3 activation [3] [%]	Potency [4]	outcome [5]	Potency [6]	Potency [7]	Potency [8]	Potency [9]	Potency [10]	Potency [11]	outcome [12]	Potency [13]	outcome [14]	max response [15]	Potency [16]	outcome [17]	Potency [18]	max response [19]	outcome [20]
OC[P+](CO)(CO)CO	inactive	0.501 µM (active)	0.818	inactive	inactive	inactive	25.1 µM (active)	12.6 µM (active)	12.6 µM (active)	20 µM (active)	inactive	inactive	inactive	inactive	-2.2% and -0.448%	–	–	–	–	–
CN(C)c1ccccc1	inactive	inactive	-0.669	inactive	inactive	inactive	inactive	inactive	inactive	inactive	inactive	inactive	inactive	inactive	-6.91%	inactive	inactive	–	–	–
O=[N+]([O-])c1ccccc1O	inactive	inactive	-0.522	inactive	inactive	inactive	inactive	–	inactive	inactive	inactive	–	inactive	inactive	0.314%	inactive	inactive	inactive	5.01%	–
C=CC=O	inactive	inactive	0.46	inactive	–	inactive	inactive	inactive	–	–	–	inactive	–	inactive	1.01%	inactive	inactive	inactive	9.03%	inactive
CC(C)(Cl)Cl	inactive	inactive	0.825	inactive	inactive	inactive	inactive	–	inactive	–	inactive	inactive	inactive	inactive	-1.57%	inactive	inactive	–	-1.91%	inactive
Clc1ccc(C(Cl)(Cl)Cl)c(Cl)c1	inactive	inactive	0.186	–	inactive	inactive	inactive	inactive	inactive	inactive	inactive	inactive	inactive	inactive	-3.95%	inactive	inactive	inactive	-1.74%	inactive
Clc1ccc(Cl)c(Cl)c1	inactive	inactive	–	inactive	inactive	inactive	inactive	inactive	inactive	inactive	–	inactive	inactive	inactive	1.05% and -0.643%	inactive	–	inactive	4.11% and 3.77%	inactive
C=C(C)CCl	inactive	–	–	inactive	inactive	inactive	inactive	inactive	inactive	–	inactive	inactive	inactive	inactive	-1.42%	–	inactive	inactive	-2.48%	inactive
CCC(Cl)[N+](=O)[O-] (stereo not drawn)	inactive	inactive	–	inactive	inactive	inactive	inactive	inactive	inactive	inactive	inactive	inactive	inactive	inactive	-0.428%	–	inactive	inactive	-4.85%	inactive
OCCBr	inactive	inactive	0.017	inactive	inactive	inactive	inactive	inactive	inactive	inactive	inactive	inactive	inactive	inactive	-0.978%	inactive	inactive	inactive	1.65%	inactive
Nc1cc(Cl)cc(Cl)c1	inactive	inactive	1.09	–	–	inactive	inactive	–	inactive	inactive	inactive	inactive	inactive	inactive	-0.532%	inactive	inactive	inactive	-13%	inactive
NC1CCC(CC2CCC(N)CC2)CC1 (stereo not drawn)	inactive	–	-0.935	inactive	inactive	3.98 µM (active)	inactive	inactive	inactive	inactive	inactive	–	inactive	inactive	5.41% and 4.82%	inactive	inactive	inactive	-9.14% and 3.44%	inactive
CCOP(=O)(OCC)OCC	inactive	inactive	0.845	inactive	–	inactive	inactive	inactive	inactive	inactive	inactive	inactive	inactive	inactive	0.98% and -0.959%	inactive	inactive	inactive	–	inactive
ClCC(Cl)CCl	inactive	inactive	1.26	inactive	inactive	inactive	inactive	inactive	inactive	inactive	inactive	inactive	inactive	inactive	8.27% and 1.68%	inactive	inactive	inactive	3.4% and -4.41%	–
